The whole screen tested about 53,000 compounds, of which about 900 (1.7%) showed an effect of 50% or more. The sample as a whole holds a higher share of strong results than the screen did.

Consider 49 molecules from ChEMBL document CHEMBL3988442, “University of Dundee, Small-Polar-MMV Screening Library” (2021).

The test relates to Mycobacterium tuberculosis. Description: Cornell - Phenotypic assay to identify agents that inhibit growth of Mycobacterium tuberculosis. The class given is functional. The arrangement: scale not given: direction of the effect not stated beside the values. The note with it: 10 mM as filed; unlikely as a test dose.
As for `Cc1cc(CNC(=O)N2CCOC(c3ccccc3Cl)C2)no1` (centres undefined), the “Percent Effect” value was -0.6476%. For the molecule `CCn1cc2c(n1)CN(Cc1sccc1C)CC2COCC1CC1.O=C(O)C(F)(F)F` (centres undefined), the “Percent Effect” value was found to be 57.43%. Turning to `Cc1nn(C)c(C)c1NC(=O)CN1CCOC(CN(C)C)C1` (centres undefined), the “Percent Effect” value is reported as 13.8%. With `CCC1(O)CCCN(c2nc(-c3ccccn3)nc3c2c(C)nn3C)C1` (centres undefined), the “Percent Effect” value amounted to 23.24%. `O=C(NC[C@]1(O)CCN(Cc2ccccc2F)C[C@H]1O)c1c[nH]cn1`: the “Percent Effect” value is reported as -15.39%. In the case of `Nc1nccc(C2CN(Cc3ccc(-c4ccccc4C(=O)O)o3)C2)n1`, the “Percent Effect” value turned out to be 40.18%. Consider `N#Cc1cccc(NC2CC(=O)N(CCCc3ccccc3)C2)n1` (centres undefined), for which the “Percent Effect” value is on record as 2.519%. As for `Cc1ccccc1C(=O)N1CC[C@H](O)[C@@H](N2CCOCC2)CC1`, the “Percent Effect” value turned out to be 45.8%. As for `COc1nsc2nc(C3CCCN3C(C)=O)ccc12` (centres undefined), the “Percent Effect” value is given as 51.54%. Turning to `COc1ccc(C2SCC(=O)Nc3n[nH]cc32)c(OC)c1OC` (centres undefined), the “Percent Effect” value was -14.08%. `Cc1cs/c(=N\C(=O)c2c3c(nc4onc(C)c24)CCC3)[nH]1`: the “Percent Effect” value is on record as 37.19%. `COc1cccc(C2CC(=O)Nc3nc(N)sc32)c1OC` (centres undefined): the “Percent Effect” value worked out at 76.98%. Consider `Cc1cc(C)n(CCCn2cncc2-c2ccc3c(c2)CC(C)N3C)n1.Cl` (centres undefined), for which the “Percent Effect” value is 63.97%. The result for `Cc1nc(N)sc1C(=O)N1Cc2ccccc2OC2(CCOCC2)C1` reads -56.78%; that for `Cc1cc(N2CCC(Cc3ccccc3)CC2)ncn1`, 22.55%; that for `COc1cccc2c3c(c(=O)[nH]c12)CCC(C)(C)O3`, 14.12%. As to `CC(C)Oc1ncnc2c1CCN(Cc1ccco1)CC2.O=C(O)C(F)(F)F`, the “Percent Effect” value is listed as 21.95%.

On to `CCC(=O)N1C[C@@H](C(=O)NC)[C@H](c2ccnc(N3CCCC3)n2)C1.Cl`, for which the “Percent Effect” value is reported as 24.83%. In the case of `CCN1CC(CN(C)c2cc(C)nc(N)n2)Oc2ccccc21` (centres undefined), the “Percent Effect” value was 100.1%. `COCCn1ccc2c(C(=O)NC(C)C)cccc21`: the “Percent Effect” value amounted to 10.53%. As for `O=C(NCCn1ccnc1)c1cccc(Br)c1`, the “Percent Effect” value came out at 9.854%. Take `COCCNC(=O)c1c(-n2cnnn2)sc2c1CCCC2`: the “Percent Effect” value is recorded as 24.57%. The result for `Cc1nc(C)c(C(C)NCc2c(C)nn(C)c2N(C)C)s1` (centres undefined) reads 45.94%. The result for `O=C(O)Cn1nc(-c2ccccc2F)ccc1=O` reads 3.999%; that for `CC(C)COCCCNC(=O)c1cccnc1N1CCOCC1`, 3.314%.

As to `O=C(O)c1cc(-c2ccn(CC3CC3)n2)n2ccccc12`, the “Percent Effect” value is given as 99.83%. As to `CO[C@@H]1CC[C@H]2[C@H]1OCCN2C(=O)COc1ccc(F)cc1`, the “Percent Effect” value worked out at 15.86%.

Consider `CNC(=O)[C@@H]1CC[C@@H]2[C@@H](CCN2Cc2ccccc2F)O1.O=C(O)C(F)(F)F`, for which the “Percent Effect” value is reported as -11.16%. For the molecule `Cc1cc(C)n(C2CCCN(C(=O)c3ccc(N(C)C)nc3)C2)n1` (centres undefined), the “Percent Effect” value is given as -19.67%. In the case of `Br.O=C(CN(C1=NCCCC1)c1ccccc1)c1ccccc1`, the “Percent Effect” value stood at -16.62%. With `O=C(NCc1ccc(Br)cc1)C1(O)CCSCC1`, the “Percent Effect” value is recorded as 26.99%. As for `COC(=O)C(C)NC(=O)CSCc1nc(O)c2cc(C(C)C)sc2n1` (centres undefined), the “Percent Effect” value stood at 10.11%.

Consider `O=C(O)c1nnn(-c2ccc(F)c(F)c2)c1-c1ccncc1`, for which the “Percent Effect” value was determined as 8.364%. Take `CCCNC(=O)CCNC(=O)N1CCC(=Cc2ccccc2)CC1`: the “Percent Effect” value is -1.003%. The result for `CC(C)c1cc(N2CCN(c3ccc(O)cc3)CC2)n2nccc2n1` reads 106.1%.

For the molecule `CSCC[C@H](NC(C)=O)c1nc(Cc2ccccc2)n[nH]1`, the “Percent Effect” value is reported as -11.93%. The result for `Cc1nn(C)c(N(C)C)c1CNCC(O)COc1ccccc1.Cl` (centres undefined) reads 25.02%; that for `O=C(Cc1cccnc1)N1CCCC(n2cncn2)C1` (centres undefined), -17.88%. For the molecule `CC(C)NC(=O)Nc1ccc2c(c1)ncn2CC(=O)NCCN(C)C`, the “Percent Effect” value is -20.24%.

`CCOc1ccc(Cl)cc1C1CCCN1.Cl` (centres undefined): the “Percent Effect” value is -3.998%. As to `CCOc1ccccc1CCC(=O)Nc1c(C)nn(C)c1C`, the “Percent Effect” value was -20.08%. For the molecule `CC(C)CCC(=O)Nc1ccc2oc(=O)n(CCN(C)C)c2c1`, the “Percent Effect” value worked out at -39.6%. In the case of `COC1CCN(C(=O)CC(C)(C)C)CC(=O)N(C)c2ccccc21` (centres undefined), the “Percent Effect” value was 2.903%. In the case of `Cc1nc(N2CCCC2)nc(C)c1NS(C)(=O)=O`, the “Percent Effect” value amounted to 7.192%. With `Cc1nnc(-c2cccc(C#N)c2)n1C1CCN(C(C)C)C1=O` (centres undefined), the “Percent Effect” value came to 5.61%. Regarding `CCc1cccc2c(CC(=O)N(C)CCN(C)C)c(C)[nH]c12.O=C(O)CC(O)(CC(=O)O)C(=O)O`, the “Percent Effect” value was found to be 51.84%. Take `CN1C(=O)COc2cc(NC(=O)CCc3nc4cccnc4[nH]3)ccc21`: the “Percent Effect” value was found to be 11.88%. On to `COc1ccc(C2CCCN2C(=O)Nc2ccc(OC)nc2)cc1` (centres undefined), for which the “Percent Effect” value is given as 1.248%. As to `Cc1noc(C)c1CN(C)Cc1csc(-c2ccc(F)cc2)n1`, the “Percent Effect” value is given as 39.26%.
